Hits are enriched below; roughly 5.9% of the tested compounds scored in any of these assays.
ABHD5 PLIN5 PPI – blocks binding of human ABHD5 to perilipin-5; Split G. princeps luciferase complementation, luminescence, 4 h; inhibition, % at 4 µM; AID 602281; Q00G26+Q8WTS1; actives 0.78% (n = 360,000);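 active = inhibition above the mean inhibition across every tested compound plus 3 SD, cut at about 22% in these data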;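 also: 0% = DMSO only wells and the 100% control is not disclosed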
rCAG RNA binder – molecules binding r(CAG) RNA repeats; inhibition, % at 3 µM; actives 1.3% (n = 370,000); r(CAG) RNA repeat, TO-PRO-1 dye displacement fluorescence; AID 651821;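 active = inhibition above the plate cutoff, the mean of all test compounds on that plate plus 3 SD, cut at about 35% in these data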;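 also: 0% = DMSO alone and 100% = 100 µM mitoxantrone as full dye displacement; higher means more dye released from RNA so lower well fluorescence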
Rtt109 Vps75 – inhibitors of Candida albicans Rtt109/Vps75 histone acetyltransferase; purified Rtt109/Vps75, ThioGlo CoA-SH fluorescence, 4 h; inhibition, % at 34.9 µM; actives 0.16% (n = 330,000);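 active = inhibition of at least 50% in every replicate; inconclusive = best replicate reaches 50% inhibition but some replicates fall short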
PRMT1 inh – PRMT1 (human) inhibition, primary screen | Q99873 | recombinant PRMT1, activity-based probe fluorescence polarization | inhibition, % at 2.79 µM | actives 1.3% (n = 370,000);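 active = inhibition above about 21% made by adding two undisclosed values, limit read from the data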
Target sequence (Q99873 whole entry, looked up): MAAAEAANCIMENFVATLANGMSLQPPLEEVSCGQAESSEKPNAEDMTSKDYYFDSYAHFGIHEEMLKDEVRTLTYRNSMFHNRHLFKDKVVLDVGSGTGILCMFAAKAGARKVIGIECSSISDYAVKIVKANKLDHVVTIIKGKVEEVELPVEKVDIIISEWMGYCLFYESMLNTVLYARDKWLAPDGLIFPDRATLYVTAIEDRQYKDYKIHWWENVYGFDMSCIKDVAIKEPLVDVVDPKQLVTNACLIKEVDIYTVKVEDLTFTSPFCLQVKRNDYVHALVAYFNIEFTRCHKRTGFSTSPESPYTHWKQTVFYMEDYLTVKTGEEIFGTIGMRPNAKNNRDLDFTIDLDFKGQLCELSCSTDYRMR
ALR inh – inhibitors of human sulfhydryl oxidase ALR; AID 485317; actives 3.8% (n = 290,000); P55789; purified ALR, DTT oxidation, H2O2 HRP-luminol luminescence; inhibition, % (no concentration beside the values);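 active = mean replicate inhibition above about 79%, with every replicate also reaching it, limit read from the data; inconclusive = only one of the two criteria met; inactive = mean below limit and not every replicate reaching it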
Target sequence (P55789 whole entry, looked up): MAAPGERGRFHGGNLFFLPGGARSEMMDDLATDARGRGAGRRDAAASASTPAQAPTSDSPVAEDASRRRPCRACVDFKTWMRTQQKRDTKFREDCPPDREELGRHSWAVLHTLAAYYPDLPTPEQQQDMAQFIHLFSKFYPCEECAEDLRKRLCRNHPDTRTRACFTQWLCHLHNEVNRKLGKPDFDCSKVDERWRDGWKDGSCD
LANA-H2A inh – blocks KSHV LANA binding to histone H2A/H2B. Q9QR71. cell-free LANA-H2A/H2B peptide, fluorescence polarization. inhibition, % (concentration not given with the values). actives 0.6% (n = 320,000); in the data active = inhibition mostly above about 10%, no sharp cut-off; inactive = mostly below about 6.7%
rCAG binder conf – r(CAG) RNA repeat binding, confirmation | shares compounds with rCAG RNA binder | AID 652065 | inhibition, % at 3 µM | TO-PRO-1 dye displacement fluorescence | actives 70% (n = 4,300);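 active = inhibition above a per-plate cutoff, the mean inhibition of sample wells plus 3 SD, cut at about 35% in these data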;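 also: loss of TO-PRO-1 fluorescence as compound displaces dye from 1x1 AA loop RNA; 0% = DMSO only wells and 100% = 100 µM mitoxantrone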
DNA CAG counter – DNA CAG dye complex inhibition counter-screen | shares compounds with rCAG RNA binder | d(CAG) DNA oligo TO-PRO-1 dye displacement, fluorescence | inhibition, % at 3 µM | actives 94% (n = 4,300);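 active = inhibition above its plate's cutoff, the mean test-well inhibition plus 3 SD, cut at about 4.8% in these data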;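 also: 0% = DNA dye mix with DMSO and 100% = 100 µM mitoxantrone; hits displace the dye from DNA and so lower well fluorescence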
DNA CAG DR – counter-screen for rCAG binders: inhibitors of DNA CAG TO-PRO-1 complex. IC50, µM. shares compounds with rCAG RNA binder. AID 686960. actives 20% (n = 250). DNA CAG/GTC duplex TO-PRO-1 dye displacement fluorescence; in the data active = IC50 below about 10 µM
* marks the source's active call; other numbers are inactive results; i = inactive; ? = inconclusive; / = not tested or not shown.

SMILES	ABHD5 PLIN5 PPI	rCAG RNA binder	Rtt109 Vps75	PRMT1 inh	ALR inh	LANA-H2A inh	rCAG binder conf	DNA CAG counter	others
CCOc1ccc2nc(SCc3ccc(CC(=O)O)cc3)c(C#N)cc2c1	-10	60*	-7	-2	9	-3	55*	20*
CCCSc1nnc(N2C(=O)C(O)=C(C(=O)c3ccco3)C2c2ccccc2F)s1 (stereo not drawn)	1	48*	5	20	52	-1	41*	11*
CCOC(=O)CC(=O)CSc1nc2c(sc(=S)n2-c2ccc(C)c(C)c2)c(=O)[nH]1	-3	70*	16	0	/	-1	63*	23*
COC(=O)c1sc(N2C(=O)C(O)=C(C(=O)c3ccc(C)o3)C2c2cccs2)nc1C (stereo not drawn)	10	48*	-8	15	?	0	48*	17*
CC1(C)CC(=O)C(C(c2ccc(Br)cc2)C2C(=O)CC(C)(C)CC2=O)C(=O)C1	9	8	2	1	38	0	/	/
O=S(=O)(/N=C(/Nc1ccc(Cl)c(S(=O)(=O)Nc2ccccc2Cl)c1)c1ccc(F)cc1)c1ccccc1	8	66*	-3	1	-6	-3	71*	26*	DNA CAG DR=>30
CCOC(=O)[C@]12CCCC=C1N(Cc1cccc3ccccc13)C(=O)[C@H](CC(=O)N1CCN(C(=O)C3CC3)CC1)C2	7	5	/	0	/	/	/	/
Cc1[nH]n(-c2ccccc2)c(=O)c1N=Nc1ccccc1O	-9	40*	2	2	/	/	27	13*
CCOc1cc(/C=C/c2cc(C(=O)O)c3ccccc3n2)ccc1OC	-2	2	-2	1	1	4	/	/
COc1ccc(/C=N\NC(=O)c2cc(O)c(O)c(O)c2)cc1COc1ccc(C(=O)OCC(C)C)cc1	6	50*	-2	7	8	-3	56*	35*
Cc1ccc(S(=O)(=O)Nc2ccccc2C(=O)Nc2ccc(S(=O)(=O)Nc3nccc(C)n3)cc2)cc1	4	59*	7	0	/	5	55*	24*
Cc1cc(N2CCN(CC(C)(C)O)C[C@H]2C)ccc1N1CCN(Cc2ccccc2)[C@H](C)C1	/	-2	/	1	/	/	/	/
Cc1ccc(C)c(S(=O)(=O)Nc2ccccc2C(=O)Nc2cc(C)on2)c1	7	77*	-4	-2	0	3	77*	32*	DNA CAG DR=i
COc1ccccc1NC(=O)CN1CCN(Cc2ccccc2)CC1	2	1	8	1	-35	0	/	/
O=C(CCc1ccccc1)N[C@H]1[C@@H](O)CCC[C@]12C(=O)N(Cc1ccccc1)c1ccccc12	/	4	/	-1	/	/	/	/
O=C(c1cccc(C(F)(F)F)c1)N1CC[C@H]2[C@H](CCCN2Cc2ccccc2)C1	/	-1	/	1	/	/	/	/
C/C(=N\Nc1nc(-c2cc(C)ccc2C)cs1)c1cc2c(ccc3ccccc32)oc1=O	-10	47*	-18	7	/	0	45*	23*
COc1ccc(CN(C)S(=O)(=O)c2nnc(NC(=O)c3ccccc3Br)s2)cc1	2	73*	3	-3	-6	5	52*	18*
O=C(CSc1nc(O)cc(=O)n1-c1ccccc1)Nc1ccc2c3c(cccc13)CC2	9	45*	-4	6	99*	2	30	12*
O=C(NNC(=S)Nc1ccccc1)c1cccs1	4	0	-7	0	31	2	/	/
CCC(C)c1ccc(NC(=O)c2cccnc2)cc1 (stereo not drawn)	-4	-4	-2	0	-2	4	/	/
CCOc1nc2ccccc2nc1NS(=O)(=O)c1ccc(Cl)cc1	-13	40*	8	8	6	1	27	4.6*
O=C(O)c1ccccc1NS(=O)(=O)c1ccc(NN=Cc2ccccc2F)c([N+](=O)[O-])c1	8	84*	17	7	11	0	92*	72*
Cc1ccc(S(=O)(=O)Nc2nc(C)c(C(=O)N/N=C/c3ccccc3)s2)cc1	-9	80*	-9	-4	-19	5	70*	24*	DNA CAG DR=i
CCCC1Cc2c(sc(N)c2C#N)CO1 (stereo not drawn)	-13	2	11	-6	-58	7	/	/
SMILES	ABHD5 PLIN5 PPI	rCAG RNA binder	Rtt109 Vps75	PRMT1 inh	ALR inh	LANA-H2A inh	rCAG binder conf	DNA CAG counter	others
O=C(CSC1=NS(=O)(=O)c2cc(Cl)ccc2N1)Nc1ccccc1C(F)(F)F	4	52*	-7	0	/	/	52*	11*	DNA CAG DR=>30
C[C@@H](N)C(=O)NC[C@H]1CC[C@H](C(=O)N[C@@H](Cc2ccccc2)C(=O)O)CC1	-1	1	-2	-3	-4	5	/	/
CC(C)Sc1nsc2nc(=O)c(/C=C3\C=Nc4ccccc43)c(N)n12	-5	44*	14	-5	2	1	79*	44*
O=C1NN(c2cccc(Br)c2)C(=O)/C1=C\c1ccccc1	-2	77*	-2	15	89*	0	39*	11*
O=C(c1noc2c1CCCC2)N1CCN(c2ccc(F)cc2)CC1	3	/	5	/	5	-1	/	/
O=C(COc1ccccc1Cl)Nc1ccccc1C(=O)Nc1cccc(C(=O)O)c1	-12	40*	9	2	-3	1	23	2
COc1cc(/C=C2\C(=N)N3N=C(S(C)(=O)=O)SC3=NC2=O)ccc1OS(=O)(=O)c1ccc(C)cc1	7	51*	29	0	?	5	87*	59*
COc1ccc(C2SCC(=O)N2c2ccc(C)cc2)cc1 (stereo not drawn)	-4	-7	-11	2	32	-3	/	/
C=CCN(CC#Cc1ccccc1)CC1CC1	/	-1	/	-1	/	/	/	/
COC(=O)c1cc(NS(=O)(=O)c2ccc(N3CCC(C)CC3)c([N+](=O)[O-])c2)cc(C(=O)OC)c1	-7	55*	-3	-1	-7	3	60*	19*

Screens (PubChem BioAssay)
